# Source: the supplement of paper PMC12282887
# ± gives the standard deviation of the averaged measurements.
# Tests used:
# Assay in all cases: promoter activity interaction Z-score (Lux/OD deviation from empty-vector control); higher = stronger promoter induction by the compound
# [1] = system: E. coli BW25113 acrABp lux reporter
# Summary of the method: (§1)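 In 384-well plates, 40 µl LB Lennox cultures of E. coli BW25113 with low-copy luxCDABE promoter reporters grew at 37°C. Optical density at 600 nm and light output were recorded every 30 min for 12 h, with windows of 0–8 h for wild type and 1–9 h for deletion strains, and wells under 10% of the median growth value were left out. Each value is a Z-transformed residual of growth-normalised luminescence fitted against a control.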
# [2] = system: E. coli BW25113 micFp lux reporter
# Summary of the method: as §1
# [3] = system: E. coli BW25113 ompFp lux reporter
# Summary of the method: as §1
# [4] = system: E. coli BW25113 robp lux reporter
# Summary of the method: as §1
# [5] = system: E. coli BW25113 soxSp lux reporter
# Summary of the method: as §1
# [6] = system: E. coli BW25113 tolCp lux reporter
# Summary of the method: as §1
# [7] = 2.4 µg/ml, genetic background: wild type
# [8] = 2.4 µg/ml, genetic background: ΔmarA
# [9] = 2.4 µg/ml, genetic background: Δrob
# [10] = 2.4 µg/ml, genetic background: ΔsoxS
# [11] = 4.8 µg/ml, genetic background: wild type
# [12] = 4.8 µg/ml, genetic background: ΔmarA
# [13] = 4.8 µg/ml, genetic background: Δrob
# [14] = 4.8 µg/ml, genetic background: ΔsoxS
# [15] = 9.5 µg/ml, genetic background: wild type
# [16] = 9.5 µg/ml, genetic background: ΔmarA
# [17] = 9.5 µg/ml, genetic background: Δrob
# [18] = 9.5 µg/ml, genetic background: ΔsoxS
# [19] = 19 µg/ml, genetic background: wild type
# [20] = 19 µg/ml, genetic background: ΔmarA
# [21] = 19 µg/ml, genetic background: Δrob
# [22] = 19 µg/ml, genetic background: ΔsoxS
smiles,measurement,setting,value
CO[C@@H]1[C@@H](OC(N)=O)[C@@H](O)[C@H](Oc2ccc3c(O)c(NC(=O)c4ccc(O)c(CC=C(C)C)c4)c(=O)oc3c2C)OC1(C)C [Novobiocin],promoter activity interaction Z-score,[1]; [7],0.244 ± 0.011
same,promoter activity interaction Z-score,[1]; [8],-0.347 ± 1.3
same,promoter activity interaction Z-score,[1]; [9],0.848 ± 0.4
same,promoter activity interaction Z-score,[1]; [10],0.546 ± 0.036
same,promoter activity interaction Z-score,[1]; [11],0.442 ± 0.43
same,promoter activity interaction Z-score,[1]; [12],0.136 ± 0.95
same,promoter activity interaction Z-score,[1]; [13],1.49 ± 0.32
same,promoter activity interaction Z-score,[1]; [14],0.39 ± 0.16
same,promoter activity interaction Z-score,[1]; [15],0.927 ± 0.17
same,promoter activity interaction Z-score,[1]; [16],-0.164 ± 0.91
same,promoter activity interaction Z-score,[1]; [17],1.06 ± 0.42
same,promoter activity interaction Z-score,[1]; [18],1.16 ± 0.38
same,promoter activity interaction Z-score,[1]; [19],2.99 ± 1.6
same,promoter activity interaction Z-score,[1]; [20],0.0115
same,promoter activity interaction Z-score,[1]; [21],10.3 ± 1.3
same,promoter activity interaction Z-score,[1]; [22],4.62 ± 1.6
same,promoter activity interaction Z-score,[2]; [7],-0.408 ± 0.09
same,promoter activity interaction Z-score,[2]; [8],0.0296 ± 0.17
same,promoter activity interaction Z-score,[2]; [9],0.145 ± 0.073
same,promoter activity interaction Z-score,[2]; [10],-0.147 ± 0.056
same,promoter activity interaction Z-score,[2]; [11],0.134 ± 0.14
same,promoter activity interaction Z-score,[2]; [12],0.213 ± 0.017
same,promoter activity interaction Z-score,[2]; [13],0.0635 ± 0.05
same,promoter activity interaction Z-score,[2]; [14],-0.119 ± 0.12
same,promoter activity interaction Z-score,[2]; [15],0.284 ± 0.49
same,promoter activity interaction Z-score,[2]; [16],0.421 ± 0.17
same,promoter activity interaction Z-score,[2]; [17],0.245 ± 0.24
same,promoter activity interaction Z-score,[2]; [18],0.14 ± 0.16
same,promoter activity interaction Z-score,[2]; [19],1.5406 ± 0.00073
same,promoter activity interaction Z-score,[2]; [20],0.113 ± 0.18
same,promoter activity interaction Z-score,[2]; [21],-0.174 ± 0.2
same,promoter activity interaction Z-score,[2]; [22],1.4 ± 0.62
same,promoter activity interaction Z-score,[3]; [7],0.0673 ± 0.21
same,promoter activity interaction Z-score,[3]; [8],-0.291 ± 0.042
same,promoter activity interaction Z-score,[3]; [9],0.21 ± 0.083
same,promoter activity interaction Z-score,[3]; [10],-0.226 ± 0.19
same,promoter activity interaction Z-score,[3]; [11],0.318 ± 0.29
same,promoter activity interaction Z-score,[3]; [12],-0.339 ± 0.52
same,promoter activity interaction Z-score,[3]; [13],0.165 ± 0.0019
same,promoter activity interaction Z-score,[3]; [14],0.0876 ± 0.53
same,promoter activity interaction Z-score,[3]; [15],-0.446 ± 0.54
same,promoter activity interaction Z-score,[3]; [16],-1.53 ± 0.12
same,promoter activity interaction Z-score,[3]; [17],-1.13 ± 0.89
same,promoter activity interaction Z-score,[3]; [18],-0.424 ± 0.61
same,promoter activity interaction Z-score,[3]; [19],-1.63 ± 0.2
same,promoter activity interaction Z-score,[3]; [20],-1.87 ± 0.17
same,promoter activity interaction Z-score,[3]; [21],-2.05 ± 0.56
same,promoter activity interaction Z-score,[3]; [22],-1.87 ± 0.47
same,promoter activity interaction Z-score,[4]; [7],0.51 ± 0.35
same,promoter activity interaction Z-score,[4]; [8],0.679 ± 0.23
same,promoter activity interaction Z-score,[4]; [9],1.25 ± 0.25
same,promoter activity interaction Z-score,[4]; [10],0.985 ± 1.4
same,promoter activity interaction Z-score,[4]; [11],1.19 ± 0.16
same,promoter activity interaction Z-score,[4]; [12],1.57 ± 0.17
same,promoter activity interaction Z-score,[4]; [13],1.21 ± 0.23
same,promoter activity interaction Z-score,[4]; [14],1.76 ± 1.1
same,promoter activity interaction Z-score,[4]; [15],0.92 ± 0.12
same,promoter activity interaction Z-score,[4]; [16],1.41 ± 0.34
same,promoter activity interaction Z-score,[4]; [17],1.08 ± 0.13
same,promoter activity interaction Z-score,[4]; [18],1.88 ± 0.47
same,promoter activity interaction Z-score,[4]; [19],2.49 ± 0.18
same,promoter activity interaction Z-score,[4]; [20],2.71 ± 1.5
same,promoter activity interaction Z-score,[4]; [21],2.7 ± 1.2
same,promoter activity interaction Z-score,[4]; [22],2.56 ± 1.5
same,promoter activity interaction Z-score,[5]; [7],-0.136 ± 0.025
same,promoter activity interaction Z-score,[5]; [8],-0.0396 ± 0.014
same,promoter activity interaction Z-score,[5]; [9],0.132 ± 0.012
same,promoter activity interaction Z-score,[5]; [10],-0.0347 ± 0.41
same,promoter activity interaction Z-score,[5]; [11],0.0479 ± 0.082
same,promoter activity interaction Z-score,[5]; [12],-0.0499 ± 0.0013
same,promoter activity interaction Z-score,[5]; [13],0.0442 ± 0.016
same,promoter activity interaction Z-score,[5]; [14],0.0803 ± 0.2
same,promoter activity interaction Z-score,[5]; [15],-0.193 ± 0.16
same,promoter activity interaction Z-score,[5]; [16],-0.125 ± 0.18
same,promoter activity interaction Z-score,[5]; [17],0.00176 ± 0.065
same,promoter activity interaction Z-score,[5]; [18],0.0899 ± 0.22
same,promoter activity interaction Z-score,[5]; [19],-0.00867 ± 0.13
same,promoter activity interaction Z-score,[5]; [20],-0.000878 ± 0.32
same,promoter activity interaction Z-score,[5]; [21],-0.0162 ± 0.056
same,promoter activity interaction Z-score,[5]; [22],0.304 ± 0.35
same,promoter activity interaction Z-score,[6]; [7],0.183 ± 0.43
same,promoter activity interaction Z-score,[6]; [8],0.192 ± 0.74
same,promoter activity interaction Z-score,[6]; [9],0.95 ± 0.16
same,promoter activity interaction Z-score,[6]; [10],-0.793 ± 0.74
same,promoter activity interaction Z-score,[6]; [11],0.878 ± 0.85
same,promoter activity interaction Z-score,[6]; [12],1.47 ± 0.72
same,promoter activity interaction Z-score,[6]; [13],0.512 ± 0.0012
same,promoter activity interaction Z-score,[6]; [14],0.453 ± 0.65
same,promoter activity interaction Z-score,[6]; [15],0.713 ± 0.2
same,promoter activity interaction Z-score,[6]; [16],1.93 ± 0.4
same,promoter activity interaction Z-score,[6]; [17],1.26 ± 0.14
same,promoter activity interaction Z-score,[6]; [18],0.497 ± 0.4
same,promoter activity interaction Z-score,[6]; [19],1.73 ± 1.4
same,promoter activity interaction Z-score,[6]; [20],0.8 ± 2.4
same,promoter activity interaction Z-score,[6]; [21],2.44 ± 0.49
same,promoter activity interaction Z-score,[6]; [22],2 ± 0.17
